Structures can show the parent of a compound that is named as a salt. ± gives the standard deviation of the averaged measurements. Over roughly 1,600 compounds, “mitochondrial oxygen consumption rate normalised to cell number, Z score over the library” has its median near 0.065; the lowest 2% begin near -2.2. What follows is part of a selection rich in the lowest values, with near analogues and random picks from the rest.
system: FaDu; assay: mitochondrial oxygen consumption rate normalised to cell number, Z score over the library; higher = higher oxygen consumption (negative = OCR reduction); conditions: treatment time 24 h; assay medium: 5 mM galactose, 5 mM pyruvate, 4 mM glutamine; 10 µM
Experimental: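 Primary screen: FaDu cells were incubated 24 h with Pharmakon 1600 / TDI oncology set compounds at 2 or 10 uM. Mitochondrial-specific OCR (basal minus 2 uM antimycin A) was measured on a Seahorse XF96 in assay medium with 5 mM galactose, 5 mM pyruvate and 4 mM glutamine, then corrected for Hoechst cell number and expressed as a Z score […]. Compounds that cut cell number by >66% were excluded. Two repeats.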

SMILES	mitochondrial oxygen consumption rate normalised
CNC(=O)c1cc(Oc2ccc(NC(=O)Nc3ccc(Cl)c(C(F)(F)F)c3)cc2)ccn1	-2.31 ± 0.25
C#C[C@]1(OC(C)=O)CC[C@H]2[C@@H]3CCC4=CC(=NO)CC[C@@H]4[C@H]3CC[C@@]21CC (mixture of isomers)	1.1 ± 0.091
CC(C)(C)CC(=O)OCC(=O)[C@@]1(O)CC[C@H]2[C@@H]3CCC4=CC(=O)C=C[C@]4(C)[C@H]3[C@@H](O)C[C@@]21C	-0.63 ± 0.68
COc1cc([C@@H]2c3cc4c(cc3[C@@H](O[C@@H]3O[C@@H]5CO[C@@H](C)O[C@H]5[C@H](O)[C@H]3O)[C@H]3COC(=O)[C@H]23)OCO4)cc(OC)c1O [Etoposide]	-0.0499 ± 0.023
COc1cc([C@@H]2c3cc4c(cc3[C@@H](O[C@@H]3O[C@@H]5CO[C@@H](c6cccs6)O[C@H]5[C@H](O)[C@H]3O)[C@H]3COC(=O)[C@H]23)OCO4)cc(OC)c1O	-3.75 ± 0.66
COc1cc([C@@H]2c3cc4c(cc3[C@@H](O[C@@H]3O[C@@H]5CO[C@@H](C)O[C@H]5[C@H](O)[C@H]3O)[C@H]3COC(=O)[C@H]23)OCO4)cc(OC)c1O	-1.53 ± 0.61
Nc1ccc2cc3ccc(N)cc3nc2c1	-2.55 ± 0.27
Nc1c2ccccc2nc2ccccc12	-1.9 ± 0.35
O=C(OOC(=O)c1ccccc1)c1ccccc1	0.517 ± 0.52
O=C(Oc1cccc2cccnc12)c1ccccc1	-0.0234 ± 0.66
Cc1ccc2c(Br)cc(Br)c(OC(=O)c3ccccc3)c2n1	-2.31 ± 0.47
CCCCCCCCCCCCCCCC[N+](C)(C)CCN(Cc1ccc(OC)cc1)c1ncccn1	-2.13 ± 0.31
CO/N=C1\C[C@]2(C[C@@H]3C[C@@H](C/C=C(\C)C[C@@H](C)/C=C/C=C4\CO[C@@H]5[C@H](O)C(C)=C[C@@H](C(=O)O3)[C@]45O)O2)O[C@H](/C(C)=C/C(C)C)[C@H]1C	-0.513 ± 0.34
Cc1cccc(C)c1NC(=O)c1ccccc1C(=O)O	-0.418 ± 1.1
CCCCC(CC)CCC(CC(C)C)OS(=O)(=O)O (stereo not drawn)	0.745 ± 1.4
O.O.O=C([O-])CN(CCN(CC(=O)[O-])CC(=O)O)CC(=O)O.[Na+].[Na+]	1.52 ± 0.75
CC1(C)S[C@@H]2[C@H](NC(=O)Cc3ccccc3)C(=O)N2[C@H]1C(=O)O	-0.601 ± 0.075
COC(=O)Nc1nc2cc(C(=O)c3ccc(F)cc3)ccc2[nH]1	0.265 ± 0.4
CC(C)(C)NC[C@H](O)c1ccc(O)c(CO)c1	0.0168 ± 0.31
C[n+]1c2cc(N)ccc2cc2ccc(N)cc21	-4.5 ± 0.35
C=CCCCCCCCCC(=O)O	1.2 ± 0.61
Cc1c(C)c2c(c(C)c1O)CCC(C)(CCCC(C)CCCC(C)CCCC(C)C)O2 (stereo not drawn) [alpha-TOCHOPHEROL]	-0.681 ± 0.38
CC(=O)OCC(=O)[C@@]12OC(C)(C)O[C@@H]1C[C@H]1[C@@H]3C[C@H](F)C4=CC(=O)C=C[C@]4(C)[C@@]3(F)[C@@H](O)C[C@@]12C	0.605 ± 0.52
CN[C@H]1CC[C@@H](c2ccc(Cl)c(Cl)c2)c2ccccc21	-0.618 ± 0.057
OC[C@H]1O[C@@H](n2cnc3c2N=CNC[C@H]3O)C[C@@H]1O [Pentostatin]	0.38 ± 0.31
C[C@@H]1O[C@@H]1P(=O)(O)O	0.794 ± 0.12
C=CCNC(N)=S	0.218 ± 1.4

SMILES	mitochondrial oxygen consumption rate normalised
Oc1c(Br)cc(Br)c2cccnc12	-1.77 ± 0.19
CCOc1ccc2nc(S(N)(=O)=O)sc2c1	-0.459 ± 0.36
CCOc1ccc2nc3cc(N)ccc3c(N)c2c1	-3.35 ± 0.25
CN(Cc1cc(Br)cc(Br)c1N)C1CCCCC1	0.728 ± 0.24
NNCCc1ccccc1	-0.3 ± 0.16
CO[C@H]1/C=C/O[C@@]2(C)Oc3c(C)c(O)c4c(O)c(c5c(nc6cc(C)ccn65)c4c3C2=O)NC(=O)/C(C)=C\C=C\[C@H](C)[C@H](O)[C@@H](C)[C@@H](O)[C@@H](C)[C@H](OC(C)=O)[C@@H]1C	0.795 ± 0.38
Cc1ccc(Nc2nccc(N(C)c3ccc4c(C)n(C)nc4c3)n2)cc1S(N)(=O)=O [Pazopanib HCl]	-0.379 ± 0.45
OCC(S)CS (stereo not drawn)	-0.239 ± 0.68
N=C(N)c1ccc(OCCCCCOc2ccc(C(=N)N)cc2)cc1	-3.01 ± 0.078
N=C(N)c1ccc(N=NNc2ccc(C(=N)N)cc2)cc1	-0.185 ± 0.46
CCCCOc1ccc(C(=O)CCN2CCCCC2)cc1	-0.0802 ± 0.69
CC1CCN(CCCC(=O)c2ccc(F)cc2)CC1	-0.602 ± 0.36
CCCCC/C=C/CCC(=O)N[C@H]1[C@H](Oc2c3cc4cc2Oc2ccc(cc2Cl)[C@@H](O[C@@H]2O[C@H](CO)[C@@H](O)[C@H](O)[C@H]2NC(C)=O)[C@@H]2NC(=O)[C@H](NC(=O)[C@@H]4NC(=O)[C@H]4NC(=O)C(Cc5ccc(c(Cl)c5)O3)NC(=O)[C@H](N)c3ccc(O)c(c3)Oc3cc(O)cc4c3)c3ccc(O)c(c3)-c3c(OC4O[C@H](CO)[C@@H](O)[C@H](O)[C@@H]4O)cc(O)cc3[C@@H](C(=O)O)NC2=O)O[C@H](CO)[C@@H](O)[C@@H]1O (stereo partly drawn) [TEICOPLANIN [A(2-1) shown]]	1.41 ± 0.64
COCCCOc1cc(C[C@@H](C[C@H](N)[C@@H](O)C[C@H](C(=O)NCC(C)(C)C(N)=O)C(C)C)C(C)C)ccc1OC	0.624 ± 0.066
Nc1ncnc2c1ncn2[C@@H]1O[C@H](CO)[C@@H](O)[C@@H]1O	0.868 ± 0.46
Cc1ccccc1N1C(=O)c2cc(S(N)(=O)=O)c(Cl)cc2NC1C (stereo not drawn)	0.24 ± 0.2
CCCSc1ccc2[nH]c(NC(=O)OC)nc2c1	0.883 ± 0.12
O=C1c2c(O)cc(CO)cc2C(OC2OC(CO)C(O)C(O)C2O)c2cccc(OC3OC(CO)C(O)C(O)C3O)c21 (stereo not drawn) [CASANTHRANOL [cascaroside A shown]]	-0.942 ± 0.28
C[C@H](Cn1cnc2c(N)ncnc21)OCP(=O)(O)O	0.449 ± 0.26
CCC1=C(C)CN(C(=O)NCCc2ccc(S(=O)(=O)NC(=O)N[C@H]3CC[C@H](C)CC3)cc2)C1=O	0.0168 ± 0.78
Cc1c(-c2cnccn2)ssc1=S	-0.416 ± 0.25
Cc1nccnc1N1CCCCC1	0.47 ± 0.26
CC(=O)NC(Cc1ccccc1)C(=O)O (stereo not drawn)	0.121 ± 0.33
C[Se]CC[C@H](N)C(=O)O	0.623 ± 0.23
CC(=O)OCC(=O)[C@@]1(O)[C@H](OC(C)=O)C[C@H]2[C@@H]3CCC4=CC(=O)C=C[C@]4(C)[C@@]3(F)[C@@H](O)C[C@@]21C	0.894 ± 0.33
CS(=O)(=O)CCNCc1ccc(-c2ccc3ncnc(Nc4ccc(OCc5cccc(F)c5)c(Cl)c4)c3c2)o1 [Lapatinib Ditosylate]	-0.0282 ± 1.2

Source: the supplement of paper PMC4962491
